From PubChem BioAssay AID463173 (ICCB-Longwood Screening Facility, Harvard Medical School, 2010)
About 4,300 (8.3%) of roughly 52,000 compounds were called active. For the sample, actives were picked, then their nearest neighbours and some compounds at random. Values without a mark were called inactive. No stated cut-off is given here; in the data, active means survival mostly below about 52% (no sharp cut-off); inactive means mostly above about 56%.

Test system: DeltatarO mutant
Experiment: growth inhibition of S. aureus wild type versus tarO mutant, primary screen, teichoic acid synthesis inhibitors, RN4220, OD600 (AID 463173)
Conditions: OD600, 18 h, hits give low values, screened at 18.75 µg/mL (by protocol)

Row | Structure (SMILES) | survival
1 | O=C(Nc1cccc(C(=O)OCc2cc(=O)n3c4c(sc3n2)CCCC4)c1)c1ccccc1 | 102%
2 | CCN1CCN(c2c(S(=O)(=O)c3ccccc3)cnc3ccc(Cl)cc23)CC1 | 124%
3 | CC(C)C(=O)OCc1cc(=O)n2nc(C3CC3)sc2n1 | 86%
4 | COc1ccccc1NC(=O)C(C#N)Cc1cc2cc(C)cc(C)c2[nH]c1=O (stereo not drawn) | 98%
5 | CC(C)(C)OC(=O)N1CCC(c2c(C(=O)NCc3ccco3)cnn2-c2ccccc2Cl)CC1 | 76%
6 | CC(C)COc1ccc(C(=O)N2CCN(CCc3ccccn3)CC2)cc1 | 63%
7 | Cc1cccc(-c2cc(NC(=O)C(C)(C)C)n(-c3ccccc3)n2)c1 | 99%
8 | COc1ccc(CN2CCc3c(c(=O)n4ncc(C(=O)N5CCN(c6ccccc6F)CC5)c4n3C)C2)cc1 | 88%
9 | O=C(NC1CCCCC1)N1CCN(Cc2ccccc2)CC1 | 69%
10 | O=C(c1noc2c1CCCCC2)N1CCN(c2cccc(C(F)(F)F)c2)CC1 | 0% (active)
11 | O=C1CC(c2ccccc2)Sc2nc3ccccc3n21 (stereo not drawn) | 66%
12 | Cc1ccc2nc(-c3ccc(Cl)cc3)cc(C(=O)OCC(=O)c3ccccc3)c2c1 | 58%
13 | Oc1ccc(-c2nc3ccc(Cl)cn3c2Nc2ccc(Cl)cc2)cc1 | 16% (active)
14 | N#Cc1c(/N=C/N2CCCCC2)sc2c1CCCC2 | 80%
15 | CCOC(=O)c1c(NC(=O)CC)sc(C(=O)OC)c1C | 75%
16 | CC1CCCCN1C(=O)CN1CCSc2ccccc21 (stereo not drawn) | 74%
17 | CCOc1ccc(-c2cccc(NS(=O)(=O)c3ccc(F)cc3F)c2)nn1 | 77%
18 | CCc1ccccc1N1C(=O)CC(N2CCc3ccccc32)C1=O (stereo not drawn) | 102%
19 | CCOC(=O)c1c(-c2ccccc2)oc2ccc(N(C(C)=O)S(=O)(=O)c3ccc(CC)cc3)cc12 | 69%
20 | Cc1cc(=O)[nH]c2nnc(SCCC(C)C)n12 | 73%
21 | Fc1ccccc1N1CCN(c2ncnc3onc(-c4ccc(Cl)cc4)c23)CC1 | 54% (active)
22 | CCOC(=O)c1ccccc1NC(=O)c1c2c(nc3ccccc13)C(=O)N(C1CCCCC1)C2 | 75%

Row | Structure (SMILES) | survival
23 | COc1ccccc1CNC(=O)CS(=O)(=O)Cc1nc(-c2ccccc2C)oc1C | 63%
24 | CCOC(=O)c1c(NC(=O)/C=C/c2ccc(OCC)c(OC)c2)sc2c1CCC2 | 56%
25 | O=C(NC(=O)c1cccc(F)c1)Nc1ccc(-c2cc(C(F)(F)F)nn2-c2ccccc2)cc1 | 157%
26 | COc1ccc(CCNC(=O)c2ccc3c(c2)CCN3S(=O)(=O)c2ccc(Cl)cc2)cc1 | 50%
27 | COc1ccccc1NC(=O)CSc1nnc2c(n1)[nH]c1ccccc12 | 77%
28 | COc1ccccc1CNC(=O)CCNS(=O)(=O)c1cccc2nsnc12 | 64%
29 | CC(C)(C)C1CCc2oc3ccc(NS(=O)(=O)c4cc(Cl)ccc4Cl)cc3c2C1 (stereo not drawn) | 73%
30 | COc1cc(OC)cc(-c2nc3nc(C)c(CCC(=O)Nc4cc(C)cc(C)c4)c(C)n3n2)c1 | 69%
31 | Cc1ccc2c(c1)-c1onc(C(=O)N3CCN(c4cc(C)ccc4C)CC3)c1CO2 | 66%
32 | CN(C(=O)c1ccc2c(c1)N(Cc1cccc(Cl)c1)C(=O)c1ccccc1S2=O)C1CCCCC1 (stereo not drawn) | 101%
33 | Cc1ccccc1N1CC(c2nc3ccccc3n2Cc2ccc(Br)cc2)CC1=O (stereo not drawn) | 25% (active)
34 | COCCCNC(=O)CCC(=O)NNc1nc2ccccc2c2nc(-c3ccccc3)nn12 | 100%
35 | Cc1ccc(Cl)cc1N1CCN(C(=O)c2c(C)oc3ncnc(N4CCOCC4)c23)CC1 | 89%
36 | Cc1ccc(S(=O)(=O)N(CC(=O)NCCSc2ccc(Cl)cc2)c2ccccc2C)cc1 | 58%
37 | CCc1ccc(CNC(=O)CCn2nc(C)c3c(C)n(-c4ccccc4)nc3c2=O)cc1 | 55%
38 | Cc1ccc(CNC(=O)CCS(=O)(=O)c2ccc3c(c2)CC(C)N3C(=O)C2CC2)cc1 (stereo not drawn) | 91%
39 | O=C1Nc2ccccc2N(O)N1c1ccccc1Cl | 90%
40 | O=C(Nc1ccccc1C(=O)OCc1cc(=O)n2c3c(sc2n1)CCCC3)c1cccc(Cl)c1 | 69%
41 | Cc1ccc(C)c(NC(=O)CSc2nc3c([nH]c4ccccc43)c(=O)n2-c2ccc(F)cc2)c1 | 32% (active)
42 | COc1ccc(S(=O)Cc2ccc(C(=O)N3CCN(c4cccc(C)c4C)CC3)o2)cc1 (stereo not drawn) | 79%
43 | Cc1ccc2c(CC(=O)N3CCN(c4cccc(Cl)c4)CC3)coc2c1 | 75%
44 | COc1cc(C2c3c(-c4ccccc4O)n[nH]c3C(=O)N2Cc2ccncc2)cc(OC)c1OC (stereo not drawn) | 82%

Row | Structure (SMILES) | survival
45 | COc1ccc(/C=C/C(=O)Nc2ccc(Cl)c(Cl)c2)cc1 | 66%
46 | COc1ccc(OC)c(CNC(=O)c2c3c(nc4ccccc24)C(=O)N(C2CCCCC2)C3)c1 | 93%
47 | Cc1ccc(CNc2ccc(-c3nc(-c4ccncc4)no3)cc2[N+](=O)[O-])cc1 | 39% (active)
48 | CNC(=O)c1c(NC(=O)c2cc(=O)c3ccccc3o2)sc2c1CCC2 | 94%
49 | CC(=O)Nc1c(C)nn(-c2ccccc2)c1N1CCC(C(=O)Nc2cc(F)ccc2F)CC1 | 79%
50 | COc1cccc(C(=O)NCC(C)C)c1 | 81%
51 | COc1ccc(CNC(=O)C(=O)NCC(c2cccs2)S(=O)(=O)c2cccs2)cc1 (stereo not drawn) | 89%
52 | Cc1ccccc1NC(=O)c1oc2c(c1C)-c1nn(Cc3cccc(Cl)c3)cc1CC2 | 35% (active)
53 | COc1ccc(NC(=O)c2ccc3c(=O)n4nc(Nc5cccc(Cl)c5C)sc4nc3c2)cc1 | 67%
54 | Cc1ccccc1C(=O)Nc1c(C(=O)Nc2cccc(F)c2)oc2ccccc12 | 46% (active)
55 | CCOc1ccc(S(=O)(=O)Nc2cc3c(C(=O)OCc4ccccc4)c(C)oc3c3ccccc23)cc1 | 94%
56 | CCCCN(CC)C(=O)C1CCC(CNS(=O)(=O)c2cccc3nsnc23)CC1 (stereo not drawn) | 83%
57 | Cc1cc(C)cc(C(=O)NCC(c2ccc(N(C)C)cc2)N2CCCC2)c1 (stereo not drawn) | 95%
58 | CCN(CC)c1ccc2cc(-c3nc(-c4ccccc4F)no3)c(=O)oc2c1 | 101%
59 | Cc1cccc(NS(=O)(=O)c2ccc3c(c2)CCN3C(=O)C2CCC2)c1 | 69%
60 | COc1cccc(C(c2sc3nc(-c4ccco4)nn3c2O)N2CCN(C)CC2)c1 (stereo not drawn) | 88%
61 | CCOc1ccc(C2C(=O)N(C3CCCCC3)CC(=O)N2C2CCCC2)cc1OC (stereo not drawn) | 71%
62 | CCOC(=O)c1cnc2c(ccc3ccccc32)c1Nc1ccc(C(C)=O)cc1 | 1% (active)
63 | COc1cc2nc(NCc3ccccc3)n3nc(-c4ccccc4)nc3c2cc1OC | 47% (active)
64 | N#Cc1nc(-c2ccc(COc3ccc(Cl)cc3)o2)oc1N1CCCCC1 | 49%
65 | CCOc1ccc(CNC(=O)Cn2c(=O)c3cccn3c3ccc(F)cc32)cc1OC | 47%
66 | C=CCn1c(C(C)NC(=O)c2ccccc2Cl)n[nH]c1=S (stereo not drawn) | 76%

Row | Structure (SMILES) | survival
67 | Cc1ccc(CSc2nc3c([nH]c4ccccc43)c(=O)n2C)cc1 | 94%
68 | Cc1ccc(-n2c(=O)c3ccc(C(=O)NCc4ccccc4Cl)cc3n(CC(=O)Nc3ccc(C)cc3C)c2=O)cc1 | 79%
69 | CCN(c1ccc(Cl)cc1)S(=O)(=O)c1nnc(NC(=O)C(C)C)s1 | 84%
70 | CCCOc1ccc(NC(=O)CC2C(=O)N(c3ccccc3)C(=O)N2Cc2ccc(F)cc2)cc1 (stereo not drawn) | 17% (active)
71 | Cc1ccc(S(=O)(=O)N2CCN(C(=O)c3c(C)nn(-c4ccccc4)c3Cl)CC2)cc1 | 63%
72 | O=C(CSc1nnc(COc2ccc(F)cc2)o1)N1c2ccccc2CCc2ccccc21 | 65%
73 | COc1cccc(-c2noc(COc3cccc(C)c3C)n2)c1 | 84%
74 | CC(=O)Nc1ccc(NC(=O)c2oc3ccc4c(c3c2C)C(=O)CC(C)(C)O4)cc1 | 75%
75 | CCOc1ccccc1NC(=O)CN1c2ccccc2S(=O)(=O)c2ccccc21 | 37% (active)
76 | COCCNC(=O)c1ccc2nc(CCc3ccccc3)oc2c1 | 112%
77 | COc1cccc(NC(=O)c2oc3ccccc3c2NC(=O)c2ccc(C(F)(F)F)cc2)c1 | 60%
78 | Cc1oc(-c2ccc(C(=O)NCCCOC(C)C)cc2)nc1CS(=O)(=O)c1ccccc1 | -4% (active)
79 | CCc1ccc(Nc2ncnc3sc4c(c23)CCCC4)cc1 | 72%
80 | CCCCN(C)CCNC(=O)C1CCN(c2nc3ccc(CC)cc3s2)CC1 | 45%
81 | O=C(c1ccc2c(c1)N(Cc1c(F)cccc1Cl)C(=O)c1ccccc1S2)N1CCCC1 | 74%
82 | CC(=O)c1ccc(N2CCN(C(=O)CCn3cnc4onc(-c5ccc(F)cc5)c4c3=O)CC2)cc1 | -5% (active)
83 | CCN(CC)CCN(C(=O)c1ccc(C(=O)OC)cc1)c1nc2ccc(Cl)cc2s1 | -4% (active)
84 | Cc1cccc(S(=O)(=O)c2cn(Cc3ccccc3)c3cc(N4CCCCC4)c(F)cc3c2=O)c1 | 82%
85 | Cc1cc(C)c(O)c(N)c1 | 39% (active)
86 | CC(=O)O/N=C1/CC(C)(C)Cc2onc(C)c21 | 76%
87 | Cc1ccc2nc(N3CCN(c4ccccc4)CC3)c3nnnn3c2c1 | 88%
88 | Cc1ccc(NC(=O)Nc2nnc(SCC(=O)Nc3ccc(F)cc3F)s2)cc1 | 102%
